High-throughput results: PubChem BioAssay, National Center for Advancing Translational Sciences (NCATS)
Pf Dd2 growth: Plasmodium falciparum Dd2 growth inhibition | Potency, µM (top dose mostly 28.9 µM), for inactives: at the highest dose activity, negative = inhibition, actives largely listed as inhibitors | actives 4.3% (n = 120,000) | AID 1347417 | P. falciparum Dd2 growth, SYBR Green, 72 h; active = well fitted inhibition curve with a large enough effect;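 also: plate controls were DMSO vehicle for no effect and reference drug for full effect; nearly all actives have a fitted effect of over 65% in size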
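Readout: SYBR Green fluorescence, 485 nm excitation, 535 nm emission, after ~16 h lysis at 37C. Before that, Dd2-infected red cells (2.5% hematocrit) grew 72 h with compound, 29 uM top final concentration.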
* marks the source's active call; other numbers are inactive results; i = inactive; [ ] = dose if it differs, or a comment. The full list was thinned out, with hits kept by preference. Potency is read from the fitted curve at half-maximal effect.

SMILES	Pf Dd2 growth
Cc1cnc(C(=O)N[C@@H]2CCC[C@@H]2C(=O)N2CCN(c3cccc(Cl)c3)CC2)cn1	i
CC(=O)c1ccc(NC(=O)Cn2c(-n3nc(C)cc3C)nc(C)cc2=O)cc1	i
N#Cc1ccc(CN2CCCCCNC(=O)[C@@H]3CCC[C@@H]32)cc1	-20%
Cc1nn(-c2ccc(F)cc2)c(Oc2cccc(F)c2)c1CCC(=O)N1CCSCC1	7.9µM*
Cc1cc(C)cc(-c2ccccc2C=O)c1	-3%[44.1 µM]
COc1ccc2c(CNCc3ccccc3OC)c(C(=O)O)n(Cc3ccc(F)cc3Cl)c2c1	274%[0.0462 µM]
O=C(Cn1nc2n(c1=O)CCCC2)Nc1cccc(Br)c1	50%
Cc1cccc(O[C@H]2COCCN(c3nc4ccccc4o3)C2)n1	-13%[44.1 µM]
COc1ccc(Cn2c(C(=O)O)c(CNC3CCCC3)c3ccc(OC)cc32)cc1	-22%
Cc1ccc(NC(=O)N(C)CC2CCOCC2)cc1F	-23%
O=C(c1cnco1)N(CC1CCN(Cc2ccccc2F)CC1)CC1CCCO1 (centres undefined)	-14%
Cc1ccc(NC(=O)NCC2CCOCC2)c(C)c1	14%
O=C(C1CCCC1)N1CC2(CCN(Cc3c[nH]c4ccccc34)CC2)Cc2ccccc21	4.5µM*
CC(C)C1=NOC2(CCN(Cc3c[nH]c4ccccc34)CC2)C1	-6%
Cc1ccc(-c2noc([C@@H]3Cc4nc[nH]c4CN3Cc3ccc(N(C)C)cc3)n2)cc1	i
CC1CCC2(CC1)OCC(C(=O)NCC1CCCO1)N2C(=O)c1ccc(Cl)c(Cl)c1 (centres undefined)	i
Cc1ccc(Nc2sc(C(=O)c3ccccc3)c(N)c2S(=O)(=O)c2ccccc2)c(C)c1	10µM*
N#Cc1cccc(S(=O)(=O)N[C@@H]2CCOC[C@H]2OCc2cscn2)c1	-6%
COc1cccc(NC(=O)c2sc3nc(C)c(C(=O)Nc4ccc(C)cc4C)c(-c4sccc4C)c3c2N)c1	2.2µM*
COc1ccc(Cc2c(C)nn(-c3nc(C)c(C(=O)Nc4ccc(C)cc4C)s3)c2C)cc1	-13%
COc1cccc(CN2CCc3c(cc(C(=O)Nc4cccc(C)c4C)n3C)C2)c1	4.5µM*
COc1ccc(C(=O)N2C[C@@H](COc3ccccc3)[C@H](C(N)=O)C2)cn1	2%
Cn1cnc(S(=O)(=O)N2CCCC(C(=O)NC3CCCC3)CCNC(=O)CC2)c1 (centres undefined)	-14%
CCCCN(C)C(=O)c1cc(-c2ccc(C)cc2)cn1CC	-19%
COc1ccc(CN2CCOCCNC(=O)CC2)cc1Cc1c(C)noc1C	-24%
SMILES	Pf Dd2 growth
CCc1nnc2ccc(NC(C)C)nn12	2%
CCNC(=O)c1c(C)oc2c1CN(Cc1sccc1C)CC2	11µM*
COc1cccc(C(=O)N2CCC3(CC2)OCC(C(=O)NCC(C)C)N3C(=O)c2ccc(F)cc2)c1 (centres undefined)	i
CC(C)c1cc(C(=O)N2CC[C@H](CO)[C@H](O)C2)cs1	1%
N#Cc1cccc(CN2Cc3[nH]cnc3C[C@H]2c2nc(-c3cccc([N+](=O)[O-])c3)no2)c1	13µM*
Cc1ccccc1Nc1nnc(-c2ccc(C)c(S(=O)(=O)NCC3CCCO3)c2)c2ccccc12 (centres undefined)	5.6µM*
O=C(NC1CCCCC1)c1ccc(CSc2nc3cccnc3n2Cc2ccc(F)cc2)cc1	20%[5.79 µM]
O=S(=O)(Cc1ccccc1F)N1CCC(c2noc(-c3ccncc3)n2)C1 (centres undefined)	i[5.79 µM]
Cc1ccc(-c2noc([C@@H]3Cc4nc[nH]c4CN3C(=O)COCC(=O)O)n2)cc1	11%[44.1 µM]
C[C@H]1[C@@H]2[C@@H](O)C([C@H](C)C(=O)N3CCCC3)CC[C@@]2(C)CC[C@@H]1NC(=O)Cc1ccccc1 (some centres undefined)	6%
COc1cc(NC(=O)C2CCN(S(=O)(=O)c3c(C)noc3/C=C/c3cccs3)CC2)cc(OC)c1	11µM*
O=C1NC(=NC2CCCC2)C2(CCN([S+](=O)([O-])c3ccccc3)C2)N1c1cc(F)cc(F)c1 (centres undefined)	-14%
O=S(=O)(Cc1ccccc1F)N1CCC(c2noc(-c3cccnc3)n2)C1 (centres undefined)	7%[5.79 µM]
O=C(NC1C[C@H]2CC[C@@H](C1)N2C(=O)c1cccc(C(F)(F)F)c1)c1ccncc1 (some centres undefined)	-10%
Cc1oc2ncnc(N3CCCCC3)c2c1C(=O)Nc1cccc(F)c1	i
C=CCn1cc2c3c(cccc31)[C@H](CC(C)C)N[C@H](C(=O)N1CCOCC1)C2	i
COc1ccc(NC(=O)c2cc3n(n2)CC(c2ccc(Cl)cc2)OC3)cc1OC (centres undefined)	-17%
Cc1nc(CN2Cc3nc(Nc4ccc(C(F)(F)F)cc4)ccc3OCC2=O)cs1	11µM*
Cc1ccc(CN2C[C@@H]3C(=O)N(Cc4ccc5c(c4)OCO5)C(=O)[C@@H]3C2)cc1	-22%
CC(C)c1ccc(C(=O)N2CC3CC(C2)[C@H]2CCCC(=O)N2C3)cc1 (some centres undefined)	-7%
